Screen size: about 350,000 compounds; about 7,000 (2%) were called active. This excerpt belongs to a sample that is enriched for actives. A number with no mark means an inactive call. Rule as the data show it: active = activation above about 40%; inconclusive = no clear call, values can overlap the other calls; inactive = below that.
Assay: raisers of Bmi1 knock-in reporter signal – mouse ES cells, Bmi1 luciferase knock-in, single point, esBAF inhibitor project, primary screen (AID 602393);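 also: 0% = median of the plate's neutral control wells and 100% = double that signal; a rise in the Bmi1 reporter signal indicates esBAF inhibition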
Conditions: 24 h, at 12.5 µM, stronger effect = higher value, 100% = twice the neutral-well signal

| Compound | reporter increase |
| --- | --- |
| C/C=C/c1ccc([C@@H]2[C@H](CO)N(C(C)=O)[C@H]2CN(CC)C(=O)CN(C)C)cc1 | -4.39% |
| O=C1C=C(c2ccc(Cl)cc2)C(=O)N1Nc1ccccc1 | -0.361% |
| COC(=O)CCc1sc(Nc2ccc(Br)cc2)nc1-c1ccc(OC)cc1 | 3.71% |
| O=C(Nc1cccc2ccccc12)c1[nH]c(-c2ccccc2)c2c1C(=O)N(C1CC1)C2=O | -8.26% |
| CCOC(=O)CC1(NC(=O)c2cc(COc3cncc(Cl)c3)on2)CCCCC1 | 2.06% |
| CC(=O)Nc1ccc2c(c1)C(=O)N(C)[C@H]1CC[C@@H](CC(=O)NCC3CC3)O[C@H]1CO2 | 9.13% |
| CCCC(=O)Nc1ccc2c(c1)C(=O)N(C)C[C@H](OC)[C@H](C)CN(CCc1ccccc1)[C@H](C)CO2 | -0.112% |
| CC(=O)N1CCN(CC(=O)Nc2ccc(C)c(F)c2)CC1 | -6.19% |
| COc1cccc(C(=O)NNC(=O)c2cccc(F)c2)c1 | 46.1% (active) |
| O=C(NCCCn1ccnc1)c1cc(-c2ccccc2)on1 | 47.2% (active) |
| C[C@@H]1CN([C@@H](C)CO)C(=O)Cc2cc(NC(=O)Nc3cccc4ccccc34)ccc2O[C@H]1CN(C)S(=O)(=O)c1ccc(Cl)cc1 | -0.13% |
| CCOC(=O)c1cc2cc(C)ccc2[nH]1 | 70.2% (active) |
| CCOC(=O)C1=C(c2ccccc2)O/C(=C(/C(=O)OC)C(F)(F)F)S1 | -7.41% |
| CCN1CCN(C(=O)CSc2ccc(C)cc2)CC1 | 31% |
| CN(C)C(=O)c1cccc(-c2ccc3c(c2)[C@H]2[C@H](CCN2C(=O)Cc2ccccc2)[C@H](CO)N3)c1 | 11% |
| CC(=O)c1ccc(NC(=O)c2sc3nc4n(c(=O)c3c2C)CCCCC4)cc1 | 56.1% (active) |
| O=C(C[C@@H]1CC[C@@H](NC(=O)c2cccnc2)[C@H](CO)O1)NCCN1CCCCC1 | -6.27% |
| C[C@@H]1CN([C@H](C)CO)S(=O)(=O)c2ccc(-c3cncnc3)cc2O[C@@H]1CN(C)Cc1ccccn1 | -3.4% |
| CC(=O)c1c(C)[nH]c(C(=O)COC(=O)c2cccs2)c1C | 48.6% (active) |
| O=S(=O)(c1cccs1)N1CCc2ccccc2C1 | -5.9% |
| COc1ccccc1S(=O)(=O)N[C@@H]1CC[C@@H](CCn2cc(C3CCCCC3)nn2)O[C@H]1CO | 4.02% |
| COCC(=O)N(C)C[C@H]1[C@@H](c2ccc(-c3cccnc3)cc2)[C@H](CO)N1C(C)=O | 3.19% |
| Cc1cc(C(=O)NCCc2ccc(Cl)cc2)n(-c2ccccc2)n1 | -4.28% |
| C[C@@H]1CN([C@@H](C)CO)C(=O)Cc2cc(NC(=O)CCCCCC(=O)Nc3ccccc3N)ccc2O[C@H]1CN(C)Cc1ccc(Cl)c(Cl)c1 | -6.35% |
| CN1C(=O)c2cc(NC(=O)c3cscn3)ccc2OC[C@H]2O[C@@H](CC(=O)NCC3CC3)CC[C@H]21 | 1.7% |
| CCCNC(=S)N1CCC(NC(=O)c2ccc(OC)cc2)CC1 | 4.39% |
| CCc1nnc(NC(=O)c2cc(S(=O)(=O)N3CCCCC3)ccc2C)s1 | 8.45% |

| Compound | reporter increase |
| --- | --- |
| Cc1nn2c(=O)cc(COC(=O)c3ccc(NC(=O)C(C)(C)C)cc3)nc2s1 | 2.43% |
| CCOc1cccc2cc(C(=O)OCC(=O)Nc3c(C)cccc3CC)c(=O)oc12 | 50.3% (active) |
| CN1c2ccc(-c3cccc(F)c3)cc2[C@H]2[C@H](CCN2C(=O)C2CCCC2)[C@@H]1CO | 2.05% |
| O=C(COC(=O)C1CCCO1)Nc1nc(-c2ccc(F)cc2)cs1 (centres undefined) | 49.2% (active) |
| CCc1ccccc1NC(=O)c1cc(-c2ccc3c(c2)OCO3)on1 | 43.8% (active) |
| COc1ccccc1/C=N/Nc1nc(C)c(C(C)=O)s1 | 43.3% (active) |
| COC(=O)/C=C/C(=O)NCc1ccco1 | 8.72% |
| O=C(COc1ccc([N+](=O)[O-])cc1Cl)Nn1cnnc1 | -5.37% |
| Cc1ccc(C)c(N2CCN(C(=O)CCc3nc4ccccc4[nH]3)CC2)c1 | 10.7% |
| CCC1C(=O)NCCN1C(=O)c1ccc2nc(Cc3ccc(OC)cc3)oc2c1 (centres undefined) | 0.998% |
| COCC1CCN(C(=O)C2CCC(=O)N(CC3CCCCC3)C2)CC1 (centres undefined) | -0.459% |
| Cc1cccc2nc(CNc3ccc(F)cc3)cn12 | 56.3% (active) |
| COc1ccccc1C(=O)NC(=S)Nc1ccc(N2CCOCC2)cc1 | 25.5% |
| C[C@@H]1CN([C@H](C)CO)C(=O)c2cc(NC(=O)Cc3ccccc3)ccc2O[C@@H](C)CCCCO[C@H]1CN(C)C(=O)Cc1ccccc1 | 4.79% |
| C[C@@H]1CN([C@@H](C)CO)C(=O)Cc2cc(NC(=O)CCN3CCOCC3)ccc2O[C@@H]1CN(C)C(=O)Nc1cccc2ccccc12 | -0.153% |
| CN(c1ccccc1)S(=O)(=O)c1cccc(NC(=O)Cc2ccc(Cl)cc2)c1 | -11.6% |
| CC(C)n1c(COc2ccccc2)nc2ccccc21 | -1.17% |
| O=C(c1cc(-c2ccc(Cl)cc2)on1)N1CCN(c2ccccc2)CC1 | 60.8% (active) |
| CO[C@H]1CN(C)C(=O)c2ccc(NS(=O)(=O)c3cn(C)cn3)cc2OC[C@@H](C)N(CC2CC2)C[C@H]1C | -8.79% |
| CCC(=O)Nc1ccc(C(=O)Nc2cc(C)on2)cc1 | 15.4% |
| COc1ccc(/C=C2\CCc3ccccc3C2=O)c(OC)c1OC | 35.7% (active) |
| CC(C)Sc1ncnc2c1cnn2-c1ccccc1 | 19% |
| CCN(c1cccc(C)c1)S(=O)(=O)c1ccc(-c2coc(C)n2)cc1 | 2.04% |
| C[C@@H]1CN([C@@H](C)CO)C(=O)c2cccc(N(C)C)c2O[C@@H]1CN(C)S(=O)(=O)c1ccccc1 | 0.064% |
| C[C@H](CO)N1C[C@H](C)[C@@H](CN(C)C)Oc2cc(C#Cc3ccccc3)ccc2S1(=O)=O | -3.93% |
| O=C(Cc1ccccn1)NCC[C@H]1CC[C@H](NS(=O)(=O)c2ccccc2)[C@@H](CO)O1 | -4.76% |
| O=C(NCc1ccccn1)Nc1ccc(Cl)cc1 | 21.5% |

| Compound | reporter increase |
| --- | --- |
| O=C(NCCNc1ccccc1[N+](=O)[O-])c1ccccc1F | 62.1% (active) |
| O=C(Nc1ccc(N2CCOCC2)cc1)c1ccc2c(c1)OCO2 | 39.9% |
| C=CCn1nc(C(=O)OCC)cc1-c1sc(NC(=O)c2ccccc2)nc1C | 4.24% |
| CC(C)NC(=O)Nc1ccc2c(c1)C(=O)N([C@@H](C)CO)C[C@@H](C)[C@@H](CN(C)S(=O)(=O)c1ccc(F)cc1)OCCCC[C@H](C)O2 | -2.87% |
| COC(=O)c1cnc(Nc2cc(C)ccc2OC)c2ccccc12 | -2.74% |
| CO[C@@H]1CN(C)C(=O)c2cc(NC(=O)Nc3ccc(F)cc3)ccc2OC[C@@H](C)NC[C@@H]1C | -1.25% |
| O=C(CNC(=O)c1cccs1)N/N=C/c1cccc(Br)c1 | -3.05% |
| CC1CCN(C(=O)c2ccc3c(=O)n4c(nc3c2)CCCCC4)CC1 | 10.6% |
| COc1ccc(C(C)(O)c2nc(-c3cc(F)cc(F)c3)cs2)cc1 (centres undefined) | -4.23% |
| COCCCNC(=O)c1ccc(-c2c(C)noc2C)c2ccoc12 | 78.5% (active) |
| C[C@@H]1CCCCO[C@@H](CN(C)Cc2ccncc2)[C@H](C)CN([C@H](C)CO)C(=O)c2cc(N(C)C)ccc2O1 | -12.3% |
| C[C@H](NC(=O)C[C@H]1C=C[C@@H](NC(=O)C2CCOCC2)[C@@H](CO)O1)c1ccccc1 | 1.15% |
| CCC(=O)N(C)C[C@@H]1Oc2ncc(/C=C/c3ccccc3)cc2C(=O)N([C@@H](C)CO)C[C@H]1C | -3.12% |
| CN1CCN(CCNC(=O)Nc2ccccc2[N+](=O)[O-])CC1 | -5.22% |
| O=C(C[C@@H]1CC[C@@H](NC(=O)C2CCOCC2)[C@H](CO)O1)Nc1ccc(-c2ccccc2)cc1 | 8.43% |
| COc1ccc(C(=O)NC(=S)NC2CCCCC2)cc1 | 53.2% (active) |
| Cc1nn(-c2ccc([N+](=O)[O-])cc2)c(N)c1-c1ccccc1 | 49.1% (active) |
| O=C(c1cc(-c2cccs2)on1)N1CCCCC1 | -2.46% |
| CCCNC(=O)N(C)C[C@H]1Oc2cc(-c3ccncc3)ccc2S(=O)(=O)N([C@H](C)CO)C[C@@H]1C | 6.74% |
| COc1cccc(CNC(=O)C[C@@H]2CC[C@@H]3[C@H](COc4ccc(NC(C)=O)cc4C(=O)N3C)O2)c1 | -1.5% |
| COc1cccc(S(=O)(=O)N(C)C[C@@H]2Oc3cc(C4=CCCCC4)ccc3S(=O)(=O)N([C@H](C)CO)C[C@H]2C)c1 | -4.77% |
| O=C(O)C[C@@H]1C[C@@H]2c3cc(NC(=O)Nc4ccccc4)ccc3O[C@@H]2[C@H](CO)O1 | 2.21% |
| O=C1c2ccccc2C(=O)N1CCCCCCN1C(=O)c2ccccc2C1=O | 5.74% |
| CCOc1cc2ccccc2cc1C(=O)Nc1ccccn1 | 18.4% |
| COC(=O)c1ccc(CSc2nc3cc(Cl)ccc3o2)cc1 | -4.19% |
